From PubChem BioAssay AID1159580 (chemical genetic matrix, 2015)
Where “and” joins values, the source holds several entries; their conditions need not be identical. Equal values may be shown once. In all, about 5,500 compounds went through this assay and about 2,000 (36%) were called active. About 18% were inconclusive and are not listed. Rule as the data show it: active = normalized growth mostly below about 0.91 (no sharp cut-off); inconclusive = no clear call, values can overlap the other calls; inactive = mostly above about 0.92. This is one part of the list.

Test: chemical genetic growth profiling, strain panel (AID 1159580);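 also: tested at 20 µM; growth read once vehicle control cultures reached saturation at 30 °C; 1 = growth at the plate median or of vehicle wells; lower values mean less growth of the strain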
Conditions: S. cerevisiae deletion strains, growth OD

Measured: normalized growth

CC(C)(C)NC[C@@H](O)COc1nsnc1N1CCOCC1
inactive: locus YAL021C, strain ccr4, stronger effect = lower value 1.02 | locus YAL026C, strain drs2, stronger effect = lower value 1.01 | locus YAL030W, strain snc1, stronger effect = lower value 1.02 | locus YBL061C, strain skt5, stronger effect = lower value 1.01 | locus YBR009C, strain hhf1, stronger effect = lower value 1.01 | locus YBR021W, strain FUR4, stronger effect = lower value 1 | locus YBR023C, strain chs3, stronger effect = lower value 1 | locus YBR171W, strain sec66, stronger effect = lower value 1.03 | locus YBR229C, strain ROT2, stronger effect = lower value 0.977 | locus YBR231C, strain swc5, stronger effect = lower value 1.02 | locus YBR279W, strain paf1, stronger effect = lower value 1.01 | locus YCL011C, strain gbp2, stronger effect = lower value 1.02 | locus YCL016C, strain dcc1, stronger effect = lower value 1.01 | locus YCL029C, strain bik1, stronger effect = lower value 0.978 | locus YCL069W, strain vba3, stronger effect = lower value 1.01 | locus YCR088W, strain abp1, stronger effect = lower value 1.02 | locus YDL005C, strain med2, stronger effect = lower value 1.02 | locus YDL035C, strain GPR1, stronger effect = lower value 1.02 | locus YDL040C, strain nat1, stronger effect = lower value 1.01 | locus YDL074C, strain BRE1, stronger effect = lower value 0.985 | locus YDL101C, strain DUN1, stronger effect = lower value 0.99 | locus YDL185W, strain tfp1, stronger effect = lower value 0.977 | locus YDL192W, strain arf1, stronger effect = lower value 0.994 | locus YDR001C, strain nth1, stronger effect = lower value 1.01 | locus YDR069C, strain doa4, stronger effect = lower value 1.01 | locus YDR101C, strain arx1, stronger effect = lower value 0.95 | locus YDR137W, strain rgp1, stronger effect = lower value 1.02 | locus YDR150W, strain NUM1, stronger effect = lower value 0.99 | locus YDR159W, strain sac3, stronger effect = lower value 1 | locus YDR162C, strain NBP2, stronger effect = lower value 1.02 | locus YDR195W, strain ref2 1.03 | locus YDR297W, strain sur2, stronger effect = lower value 1.02 | locus YDR318W, strain mcm21, stronger effect = lower value 1 | locus YDR334W, strain swr1, stronger effect = lower value 1.02 | locus YDR335W, strain msn5, stronger effect = lower value 1.02 | locus YDR388W, stronger effect = lower value 0.99 | locus YDR392W, strain spt3, stronger effect = lower value 0.973 | locus YDR502C, strain sam2, stronger effect = lower value 0.994 | locus YEL003W, strain gim4, stronger effect = lower value 1.02 | locus YEL037C, strain rad23, stronger effect = lower value 1.01 | locus YEL061C, strain CIN8 (second series), stronger effect = lower value 1.02 | locus YEL061C, strain CIN8, stronger effect = lower value 0.996 | locus YER015W, strain faa2, stronger effect = lower value 1 | locus YER016W, strain bim1, stronger effect = lower value 0.994 | locus YER110C, stronger effect = lower value 0.974 | locus YER111C, strain swi4, stronger effect = lower value 1.02 | locus YER155C, strain BEM2 (second series), stronger effect = lower value 1.01 | locus YER155C, strain BEM2, stronger effect = lower value 0.987 | locus YER167W, strain BCK2, stronger effect = lower value 0.986 | locus YFR010W, strain ubp6, stronger effect = lower value 1.02 | locus YGL078C, strain dbp3, stronger effect = lower value 1 | locus YGL086W, strain mad1, stronger effect = lower value 0.966 | locus YGL167C, strain pmr1, stronger effect = lower value 1.02 | locus YGL173C, strain kem1, stronger effect = lower value 1.02 | locus YGL227W, strain vid30, stronger effect = lower value 1.01 | locus YGL240W, strain doc1, stronger effect = lower value 1.02 | locus YGL248W, strain PDE1, stronger effect = lower value 1 | locus YGL253W, strain hxk2, stronger effect = lower value 1.02 | locus YGR078C, strain PAC10, stronger effect = lower value 1 | locus YGR135W, strain pre9, stronger effect = lower value 1 | locus YGR252W, strain gcn5, stronger effect = lower value 1.08 | locus YHR013C, strain ard1, stronger effect = lower value 1.02 | locus YHR027C, strain rpn1, stronger effect = lower value 1.01 | locus YHR030C, strain SLT2, stronger effect = lower value 0.997 and 0.975 | locus YHR079C, strain IRE1 (second series), stronger effect = lower value 0.983 | locus YHR079C, strain IRE1, stronger effect = lower value 0.973 | locus YHR094C, strain hxt1, stronger effect = lower value 0.974 | locus YHR129C, strain ARP1, stronger effect = lower value 1 | locus YHR142W, strain chs7, stronger effect = lower value 1.03 | locus YHR200W, strain rpn10, stronger effect = lower value 1 | locus YIL066C, strain RNR3, stronger effect = lower value 0.985 | locus YIL073C, strain SPO22, stronger effect = lower value 1.01 | locus YIL125W, strain kgd1, stronger effect = lower value 0.981 | locus YIR030C, strain dcg1, stronger effect = lower value 1 | locus YJL092W, strain hpr5, stronger effect = lower value 1.01 | locus YJL095W, strain BCK1 (second series), stronger effect = lower value 1.02 | locus YJL095W, strain BCK1, stronger effect = lower value 1.01 and 0.975 | locus YJL115W, strain asf1, stronger effect = lower value 1.01 | locus YJL129C, strain trk1, stronger effect = lower value 1.02 | locus YJL134W, strain LCB3, stronger effect = lower value 0.985 | locus YJL154C, strain vps35, stronger effect = lower value 1.02 | locus YJL164C, strain tpk1, stronger effect = lower value 1.01 | locus YJL166W, strain qcr8, stronger effect = lower value 1.01 | locus YJL168C, strain set2, stronger effect = lower value 0.984 | locus YJL187C, strain SWE1 (second series), stronger effect = lower value 0.99 | locus YJL187C, strain SWE1, stronger effect = lower value 1.02 | locus YJR043C, strain POL32, stronger effect = lower value 1.03 | locus YJR066W, strain TOR1, stronger effect = lower value 0.929
